“And” between values parts separate entries of the source, which are not always exact repeats. Identical values can stand only once. The source made the active and inactive calls. The calls were made as follows: active = hit-call score of the fitted dose curve at least 0.9, where 1 is the maximum; inactive = score below 0.9.

The test in a line: BSK_SAg_PBMCCytotoxicity: PBMC Cytotoxicity Assessment in the BioMAP Diversity Plus: SAg Assay (AID 2283093).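 Also: fitted both ways against DMSO so a hit may be loss or gain of signal.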 Conditions: primary human HUVEC with PBMC. Here is the method: BSK_SAg is a cell-based, multiplexed-readout assay that uses umbilical vein endothelium and peripheral blood mononuclear cells, a human vascular primary cell co-culture, with measurements taken at 24 hours after chemical dosing in a 96-well plate.BSK_SAg_PBMCCytotoxicity is an assay component measured in the BSK_SAg assay. It measures Alamar blue related to cell death using Alamar Blue Reduction technology.Data from the assay component BSK_SAg_PBMCCytotoxicity was analyzed into 1 assay endpoint. This assay endpoint, BSK_SAg_PBMCCytotoxicity, was analyzed with bidirectional fitting relative to DMSO as the negative control and baseline of activity. Using a type of viability reporter, gain or loss-of-signal activity can be used to understand changes in the viability. Furthermore, this assay endpoint can be referred to as a secondary readout, because this assay has produced multiple assay endpoints where this one serves a viability function. To generalize the intended target to other relatable targets, this assay endpoint is annotated to the cell cycle intended target family, where the subfamily is cytotoxicity.
The levels of cell surface (or secreted, indicated by the prefix "s") biomarker endpoints were measured by ELISA. Overt cytotoxicity to cells in confluent adherent cultures (all systems other than the BT system) was assessed by measuring total protein levels using sulforhodamine B (SRB) staining in parallel cultures at the time of biomarker measurements, indicated as SRB endpoints. For proliferation assays for adherent cell types, individual cell types are cultured at sub-confluence and relative cell numbers quantified by SRB staining at time points optimized for each system (48 h: 3C and CASM3C systems; 72 h: BT and HDF3CGF systems; 96 h: SAg system). SRB was performed by staining cells with 0.1% SRB after fixation with 10% TCA and reading wells at 560 nm.Viability and proliferation of PBMC (T cells) was quantified by Alamar Blue reduction for the SAg and BT systems. For PBMC viability (referred to as PBMC Cytotoxicity within the assay endpoint names), cells were plated (75,000/well in a 96-well plate) and then chemical samples added for 1 h before addition of activators, SEB and TSST-1 (20 ng/mL final concentration each). Cells were incubated for 90 h. Then, Alamar Blue (20 uL/well) (Invitrogen, Cat DAL1100) was added for 6 h, and the plates were read with a fluorescence microplate reader at 546/580 nm (excitation/emission). For PBMC proliferation, cells were plated and activated as above but incubated for only 16 h prior to addition of Alamar Blue. Plates were read after 6 h.
As to `Cc1ccn2nc(S(=O)(=O)Nc3c(F)cccc3F)nc2n1`, the result was inactive.

Turning to `C[N+]1(C)CCCCC1`, the outcome was inactive.

As to `CC(C)N(C(=O)SCC(Cl)=C(Cl)Cl)C(C)C`, the AC50 – broadly, the midpoint of the concentration-response curve, whichever way the signal moves – is 36.5 µM (active).

For `COP(=O)(OC)OC(Br)C(Cl)(Cl)Br` (stereo not given), the AC50 was 14.7 µM (active).

On to `CCCSP(=O)(OCC)SCCC`, for which the outcome was inactive.

Turning to `CCCCN(CC)c1c([N+](=O)[O-])cc(C(F)(F)F)cc1[N+](=O)[O-]`, the concentration at half-maximal activity (AC50) is 24.4 µM (active).

Take `FC(F)C(F)(F)OCC(Cn1cncn1)c1ccc(Cl)cc1Cl` (stereo not given): the outcome was inactive.

With `O=[N+]([O-])c1cc(C(F)(F)F)c(Cl)c([N+](=O)[O-])c1Nc1ncc(C(F)(F)F)cc1Cl`, the AC50 is 814 nM (active) and 2.03 µM (active).

Consider `CCOP(=S)(OCC)OC(Cl)C(Cl)(Cl)Cl` (stereo not given), for which the concentration at half-maximal activity (AC50) was 29.9 µM (active).

Consider `C=C(C)[C@H]1Cc2c(ccc3c2O[C@@H]2COc4cc(OC)c(OC)cc4[C@@H]2C3=O)O1`, for which the outcome was inactive.

`CNC(=O)Oc1cccc2c1OC(C)(C)O2`: the outcome was inactive.

For the molecule `O=c1ccc(=O)[nH][nH]1`, the outcome was inactive.

For `COP(=O)(NC(C)=O)SC` (stereo not given), the outcome was inactive.

Turning to `Cc1cc(C2CC2)nc(Nc2ccccc2)n1`, the concentration at half-maximal activity (AC50) is 7.66 µM (active).

For the molecule `CN1COCN(Cc2cnc(Cl)s2)C1=N[N+](=O)[O-]`, the outcome was inactive.

Consider `CC[C@H](C)[C@H]1O[C@]2(C=C[C@@H]1C)C[C@@H]1C[C@@H](C/C=C(\C)[C@@H](O[C@H]3C[C@H](OC)[C@@H](O[C@H]4C[C@H](OC)[C@@H](NC)[C@H](C)O4)[C@H](C)O3)[C@@H](C)/C=C/C=C3\CO[C@@H]4[C@H](O)C(C)=C[C@@H](C(=O)O1)[C@]34O)O2`, for which the AC50 was 2.6 µM (active).

Consider `COc1ccc(C(=CC(=O)N2CCOCC2)c2ccc(Cl)cc2)cc1OC`, for which the half-maximal activity concentration (AC50) is 9.07 µM (active).

In the case of `CCCCOC(=O)c1ccccc1C(=O)O`, the outcome was inactive.

As for `CCCSP(=O)(OCC)Oc1ccc(Br)cc1Cl` (stereo not given), the AC50 was 32.9 µM (active).

`CCOP(=S)(OCC)Oc1cc(C)nc(C(C)C)n1`: the outcome was inactive.

Consider `COP(=O)(OC)SCn1c(=O)oc2cc(Cl)cnc21`, for which the result was inactive.

Regarding `CC(COc1ccc(Oc2ccccc2)cc1)Oc1ccccn1` (stereo not given), the AC50 was 12 µM (active).

Take `COc1cc(OC)nc(Sc2cccc(Cl)c2C(=O)O)n1`: the result was inactive.

For `CCOP(=S)(OCC)SCCSCC`, the result was inactive.

With `CC(C)[C@H](C(=O)O[C@H](C#N)c1cccc(Oc2ccccc2)c1)c1ccc(Cl)cc1`, the AC50 is 4.84 µM (active).

For the molecule `CC(C)=CC1C(C(=O)OCN2C(=O)C3=C(CCCC3)C2=O)C1(C)C` (stereo not given), the AC50 is 26.1 µM (active).

Turning to `CSc1nnc(C(C)(C)C)c(=O)n1N`, the result was inactive.

In the case of `C[Si](Cn1cncn1)(c1ccc(F)cc1)c1ccc(F)cc1`, the result was inactive.

As to `CCOP(=S)(Oc1cnc(C(C)(C)C)nc1)OC(C)C` (stereo not given), the AC50 is 36.7 µM (active).

`CN(C)C(=O)Nc1cccc(C(F)(F)F)c1`: the outcome was inactive.

Consider `COc1cccc(C(=O)NN(C(=O)c2cc(C)cc(C)c2)C(C)(C)C)c1C`, for which the outcome was inactive.

Consider `Cc1nn(-c2cc(NS(C)(=O)=O)c(Cl)cc2Cl)c(=O)n1C(F)F`, for which the outcome was inactive.

On to `CNC(=O)ON=C(C)SC`, for which the outcome was inactive.

`COP(=O)(OC)C(O)C(Cl)(Cl)Cl` (stereo not given): the result was inactive.

`CCOC(=O)COc1cc(-c2nn(C)c(OC(F)F)c2Cl)c(F)cc1Cl`: the outcome was inactive.

For the molecule `CC1=NNC(=O)N(/N=C/c2cccnc2)C1`, the outcome was inactive.

Turning to `CCOP(=O)(NC(C)C)Oc1ccc(SC)c(C)c1` (stereo not given), the outcome was inactive.

As to `CSC1=N[C@@](C)(c2ccccc2)C(=O)N1Nc1ccccc1`, the AC50 was 7.23 µM (active).

Regarding `Nc1nc(N)nc(NC2CC2)n1`, the outcome was inactive.

On to `Nc1c(Cl)cc([N+](=O)[O-])cc1Cl`, for which the outcome was inactive.

Values taken from PubChem BioAssay (EPA / NIEHS).
